Measured values: the supplement of paper PMC10849652
Of roughly 7,900 targets only a part is listed; those with a hit were picked by preference. About 0.6% of all pairs of compound and target were hits. A number with no mark means an inactive call.

Key:
Assay in all cases: log2 fold change, soluble protein after heating vs DMSO (PISA); higher = thermal stabilisation; K562 cells, 10 uM, 30 min; active = over 0.2 and 3.5 SD of the protein, either way, in both replicates (recomputed)
[1] = compound: CC[C@@H]1C(=O)N(C)c2cnc(Nc3ccc(C(=O)NC4CCN(C)CC4)cc3OC)nc2N1C1CCCC1
Procedure, shortened: (§1)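 Values are thermal stability changes relative to control samples and are taken from duplicates. They are stated as log2 fold changes. Before quantification by TMTpro 16plex LC-MS/MS with equalised channel sums, K562 cells at 2×10^6 cells/mL were treated with 10 μM compound for 30 min, heated in aliquots for 3 min across 48°C-58°C, pooled, extracted in PBS with 0.5% NP-40 at 4°C, and centrifuged at 21,000xg for 90 min to give the soluble supernatant.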

[2] = compound: CC[C@@H]1C(=O)N(C)c2cnc(Nc3ccc(C(=O)N[C@H]4CC[C@H](N5CCN(CC6CC6)CC5)CC4)cc3OC)nc2N1C(C)C [volasertib]
Procedure, shortened: as §1

[3] = compound: CC[C@H](C)N1C=C(C2=C(C=C(C=C21)C3=CN=C(C=C3)N4CCNCC4)C(=O)NCC5=C(C=C(NC5=O)C)C)C
Procedure, shortened: as §1

[4] = compound: CC[C@H](C)[C@@H](C(=O)N[C@@H]([C@@H](C)O)C(=O)N[C@@H](CC(C)C)C(=O)[C@]1(CO1)C)NC(=O)[C@H]([C@@H](C)CC)N(C)C(=O)C [epoxomicin]
Procedure, shortened: as §1

[5] = compound: CCn1c(C(=O)N(C2CC2)C2CC2)cc2c3c(ncn3C)c(Nc3cc(C)n(C)n3)nc21
Procedure, shortened: as §1

[6] = compound: CCn1cc(-c2ccnc3[nH]c(-c4cccc(CN(C)C)c4)cc23)c(-c2ccc(NC(=O)N(C)C)cc2)n1
Procedure, shortened: as §1

[7] = compound: CN(C)CC(=O)Nc1ccc2[nH]c(=O)c3ccccc3c2c1
Procedure, shortened: as §1

[8] = compound: CN(CCOC1=CC=C(C=C1)C[C@H]2C(=O)NC(=O)S2)C3=CC=CC=N3 (racemic) [rosiglitazone]
Procedure, shortened: as §1

[9] = compound: CN1C2=C(C3=C1C(=O)N(N=C3)CC4=CC(=CC=C4)N)SC(=C2)S(=O)C
Procedure, shortened: as §1

[10] = compound: CN1CCC(CNc2ccc3ncc(-c4cccc(OC(F)(F)F)c4)n3n2)CC1
Procedure, shortened: as §1

[11] = compound: CN1CCN(CCOc2cc(OC3CCOCC3)c3c(Nc4c(Cl)ccc5c4OCO5)ncnc3c2)CC1 [saracatinib]
Procedure, shortened: as §1

[12] = compound: CN1CCN(c2nc(C3=C(c4c[nH]c5ccccc45)C(=O)NC3=O)c3ccccc3n2)CC1 [sotrastaurin]
Procedure, shortened: as §1

[13] = compound: CN1CC[C@H](c2c(O)cc(O)c3c(=O)cc(-c4ccccc4Cl)oc23)[C@H](O)C1 [alvocidib]
Procedure, shortened: as §1

[14] = compound: CN1CCc2c(c3ccccc3n2Cc2ccc(C(=O)NO)cc2)C1 [Tubastatin A]
Procedure, shortened: as §1

[15] = compound: CNC(=O)C1=CC=CC=C1NC2=NC(=NC=C2Cl)NC3=C(C=C(C=C3)N4CCOCC4)OC
Procedure, shortened: as §1

[16] = compound: CNC(=O)c1ccc(Nc2ncc(C(F)(F)F)c(NCc3nccnc3N(C)S(C)(=O)=O)n2)cc1 [defactinib]
Procedure, shortened: as §1

[17] = compound: CNCc1ccc(-c2[nH]c3cc(F)cc4c3c2CCNC4=O)cc1 [rucaparib]
Procedure, shortened: as §1

[18] = compound: CNc1nc(-c2ccc3c(N)n[nH]c3c2)cc(N2C[C@@H](C(=O)NC3CCCCC3)CC[C@H]2C)n1
Procedure, shortened: as §1

[19] = compound: COC(=O)N[C@@H](C)CNc1nccc(-c2cn(C(C)C)nc2-c2cc(Cl)cc(NS(C)(=O)=O)c2F)n1 [encorafenib]
Procedure, shortened: as §1

[20] = compound: COC(=O)[C@H](CCSC)NC(=O)C1=C(C=C(C=C1)NC[C@H](CS)N)C2=CC=CC=C2
Procedure, shortened: as §1

Chain of UniProt Q96BN8 (Q96BN8 whole entry, looked up): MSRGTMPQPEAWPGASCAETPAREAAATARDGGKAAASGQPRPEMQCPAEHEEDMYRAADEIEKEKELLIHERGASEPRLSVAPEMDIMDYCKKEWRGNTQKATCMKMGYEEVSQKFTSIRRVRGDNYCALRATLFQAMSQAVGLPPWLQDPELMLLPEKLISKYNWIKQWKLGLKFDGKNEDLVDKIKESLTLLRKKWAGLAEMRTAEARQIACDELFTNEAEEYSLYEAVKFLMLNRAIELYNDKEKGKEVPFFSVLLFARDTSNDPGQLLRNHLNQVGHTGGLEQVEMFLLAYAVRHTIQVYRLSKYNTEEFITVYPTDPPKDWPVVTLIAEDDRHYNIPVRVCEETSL
Chain of UniProt Q9HCE1 (Q9HCE1 whole entry, looked up): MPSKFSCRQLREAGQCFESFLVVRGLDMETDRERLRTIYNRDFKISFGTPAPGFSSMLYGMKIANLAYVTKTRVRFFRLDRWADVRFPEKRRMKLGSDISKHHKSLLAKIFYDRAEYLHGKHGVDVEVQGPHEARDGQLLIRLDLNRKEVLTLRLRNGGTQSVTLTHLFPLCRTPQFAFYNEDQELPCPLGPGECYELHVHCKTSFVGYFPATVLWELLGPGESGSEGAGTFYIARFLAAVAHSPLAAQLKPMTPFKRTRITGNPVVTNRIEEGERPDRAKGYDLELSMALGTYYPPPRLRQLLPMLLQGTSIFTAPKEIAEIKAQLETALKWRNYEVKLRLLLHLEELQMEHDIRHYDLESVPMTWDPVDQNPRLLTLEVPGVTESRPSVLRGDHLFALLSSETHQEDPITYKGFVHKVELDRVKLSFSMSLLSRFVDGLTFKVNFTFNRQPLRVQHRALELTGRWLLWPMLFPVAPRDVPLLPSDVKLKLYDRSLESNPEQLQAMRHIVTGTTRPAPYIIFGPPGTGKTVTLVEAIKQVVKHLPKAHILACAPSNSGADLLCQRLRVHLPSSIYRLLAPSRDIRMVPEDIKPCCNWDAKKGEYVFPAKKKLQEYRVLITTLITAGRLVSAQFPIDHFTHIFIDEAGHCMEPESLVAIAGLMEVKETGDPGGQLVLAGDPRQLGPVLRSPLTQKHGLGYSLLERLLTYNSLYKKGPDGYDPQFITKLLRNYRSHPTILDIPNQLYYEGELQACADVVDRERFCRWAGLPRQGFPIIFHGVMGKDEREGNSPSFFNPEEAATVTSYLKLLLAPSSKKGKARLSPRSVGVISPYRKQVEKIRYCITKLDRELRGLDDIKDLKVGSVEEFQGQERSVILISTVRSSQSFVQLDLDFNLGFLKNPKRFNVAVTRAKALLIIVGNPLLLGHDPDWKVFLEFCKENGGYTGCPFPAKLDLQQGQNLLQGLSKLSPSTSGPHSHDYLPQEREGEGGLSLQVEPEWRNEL
Chain of UniProt Q00013 (Q00013 whole entry, looked up): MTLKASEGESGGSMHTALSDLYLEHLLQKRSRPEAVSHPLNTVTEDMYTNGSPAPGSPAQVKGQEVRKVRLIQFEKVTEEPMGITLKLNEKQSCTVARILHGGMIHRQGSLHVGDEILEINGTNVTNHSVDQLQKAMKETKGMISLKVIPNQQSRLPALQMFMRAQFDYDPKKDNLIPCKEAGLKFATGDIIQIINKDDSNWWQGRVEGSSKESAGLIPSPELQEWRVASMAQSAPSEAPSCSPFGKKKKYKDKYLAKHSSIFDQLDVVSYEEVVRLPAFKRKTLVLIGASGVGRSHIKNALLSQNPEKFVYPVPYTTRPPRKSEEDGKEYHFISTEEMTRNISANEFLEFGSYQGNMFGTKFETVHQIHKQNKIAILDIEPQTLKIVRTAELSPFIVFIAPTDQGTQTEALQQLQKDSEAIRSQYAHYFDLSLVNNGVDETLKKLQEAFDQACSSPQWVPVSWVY
Chain of UniProt P55786 (P55786 whole entry, looked up): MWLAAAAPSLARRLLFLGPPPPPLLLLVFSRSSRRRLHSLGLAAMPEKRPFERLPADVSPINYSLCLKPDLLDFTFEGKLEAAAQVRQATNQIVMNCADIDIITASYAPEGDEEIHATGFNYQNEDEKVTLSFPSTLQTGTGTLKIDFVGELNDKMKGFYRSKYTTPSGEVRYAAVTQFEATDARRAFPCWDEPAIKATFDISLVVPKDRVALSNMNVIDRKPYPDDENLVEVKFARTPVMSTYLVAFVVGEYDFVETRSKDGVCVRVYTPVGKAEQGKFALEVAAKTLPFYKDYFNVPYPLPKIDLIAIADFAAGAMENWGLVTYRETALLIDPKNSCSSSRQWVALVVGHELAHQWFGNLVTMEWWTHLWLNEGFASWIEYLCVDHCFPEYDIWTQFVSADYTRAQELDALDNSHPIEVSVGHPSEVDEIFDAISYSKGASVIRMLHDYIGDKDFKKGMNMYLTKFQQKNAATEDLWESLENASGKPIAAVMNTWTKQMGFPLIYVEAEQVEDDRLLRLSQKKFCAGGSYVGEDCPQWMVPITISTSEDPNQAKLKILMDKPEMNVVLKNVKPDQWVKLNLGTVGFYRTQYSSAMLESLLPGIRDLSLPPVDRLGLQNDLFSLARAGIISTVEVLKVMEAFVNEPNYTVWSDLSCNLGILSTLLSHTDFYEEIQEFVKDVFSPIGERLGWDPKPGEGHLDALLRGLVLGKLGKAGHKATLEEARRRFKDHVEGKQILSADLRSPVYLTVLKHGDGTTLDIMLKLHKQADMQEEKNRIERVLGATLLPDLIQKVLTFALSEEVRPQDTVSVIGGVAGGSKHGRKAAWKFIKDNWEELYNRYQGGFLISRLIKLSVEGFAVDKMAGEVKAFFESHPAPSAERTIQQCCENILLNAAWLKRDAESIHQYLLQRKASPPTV
Chain of UniProt P35749 (P35749 whole entry, looked up): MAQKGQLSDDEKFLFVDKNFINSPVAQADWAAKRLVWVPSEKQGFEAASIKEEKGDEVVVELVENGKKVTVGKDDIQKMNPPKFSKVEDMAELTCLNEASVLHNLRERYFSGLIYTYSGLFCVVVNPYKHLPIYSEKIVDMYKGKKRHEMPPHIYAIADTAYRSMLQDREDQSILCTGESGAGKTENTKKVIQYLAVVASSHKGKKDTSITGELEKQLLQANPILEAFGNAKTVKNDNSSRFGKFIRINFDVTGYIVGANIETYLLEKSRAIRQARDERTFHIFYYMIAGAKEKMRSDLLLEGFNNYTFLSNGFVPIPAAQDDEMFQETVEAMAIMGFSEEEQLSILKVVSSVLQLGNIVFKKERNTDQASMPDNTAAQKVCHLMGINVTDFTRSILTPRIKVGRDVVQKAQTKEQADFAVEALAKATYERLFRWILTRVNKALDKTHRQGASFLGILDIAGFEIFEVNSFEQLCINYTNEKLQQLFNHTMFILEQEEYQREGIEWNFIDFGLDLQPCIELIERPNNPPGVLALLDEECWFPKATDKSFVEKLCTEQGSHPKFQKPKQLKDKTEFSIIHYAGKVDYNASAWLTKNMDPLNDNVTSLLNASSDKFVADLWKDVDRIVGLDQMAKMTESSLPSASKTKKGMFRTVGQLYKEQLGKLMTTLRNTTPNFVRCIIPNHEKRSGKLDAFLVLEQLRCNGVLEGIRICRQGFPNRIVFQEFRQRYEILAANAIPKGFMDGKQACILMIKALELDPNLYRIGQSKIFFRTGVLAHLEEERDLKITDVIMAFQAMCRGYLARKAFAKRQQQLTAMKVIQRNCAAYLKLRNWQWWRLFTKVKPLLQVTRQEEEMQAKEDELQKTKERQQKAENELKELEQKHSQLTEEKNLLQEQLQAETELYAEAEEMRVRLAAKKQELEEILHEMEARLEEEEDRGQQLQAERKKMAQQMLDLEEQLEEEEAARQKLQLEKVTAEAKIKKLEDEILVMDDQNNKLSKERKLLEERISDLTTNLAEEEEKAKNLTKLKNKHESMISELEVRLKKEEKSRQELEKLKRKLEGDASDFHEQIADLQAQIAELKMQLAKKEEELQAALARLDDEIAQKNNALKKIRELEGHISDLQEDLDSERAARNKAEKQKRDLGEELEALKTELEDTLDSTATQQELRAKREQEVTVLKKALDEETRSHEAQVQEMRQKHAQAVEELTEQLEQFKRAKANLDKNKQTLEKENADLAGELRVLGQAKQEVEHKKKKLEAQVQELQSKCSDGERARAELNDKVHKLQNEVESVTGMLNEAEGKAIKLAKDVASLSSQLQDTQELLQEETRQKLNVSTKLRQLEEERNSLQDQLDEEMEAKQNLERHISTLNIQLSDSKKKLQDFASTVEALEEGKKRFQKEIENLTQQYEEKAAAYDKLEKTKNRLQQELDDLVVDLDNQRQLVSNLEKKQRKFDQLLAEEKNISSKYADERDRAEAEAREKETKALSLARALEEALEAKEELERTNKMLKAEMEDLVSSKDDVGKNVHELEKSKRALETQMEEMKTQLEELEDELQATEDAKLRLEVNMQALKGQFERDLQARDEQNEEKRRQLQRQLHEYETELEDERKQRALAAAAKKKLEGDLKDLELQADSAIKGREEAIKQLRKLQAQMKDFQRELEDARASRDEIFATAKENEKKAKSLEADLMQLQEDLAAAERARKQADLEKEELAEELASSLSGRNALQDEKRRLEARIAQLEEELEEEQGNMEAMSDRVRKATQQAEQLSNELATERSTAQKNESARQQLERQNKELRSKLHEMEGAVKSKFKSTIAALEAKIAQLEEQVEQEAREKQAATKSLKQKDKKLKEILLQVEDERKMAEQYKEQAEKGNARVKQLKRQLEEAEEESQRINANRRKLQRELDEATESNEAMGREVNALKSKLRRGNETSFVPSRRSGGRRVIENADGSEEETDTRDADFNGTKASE

| Target | log2 fold change [1] | log2 fold change [2] | log2 fold change [3] | log2 fold change [4] | log2 fold change [5] | log2 fold change [6] | log2 fold change [7] | log2 fold change [8] | log2 fold change [9] | log2 fold change [10] | log2 fold change [11] | log2 fold change [12] | log2 fold change [13] | log2 fold change [14] | log2 fold change [15] | log2 fold change [16] | log2 fold change [17] | log2 fold change [18] | log2 fold change [19] | log2 fold change [20] |
| --- | --- | --- | --- | --- | --- | --- | --- | --- | --- | --- | --- | --- | --- | --- | --- | --- | --- | --- | --- | --- |
| NUDT1 (UniProt P36639) | 0.971 (active) | 1.35 (active) | -0.012 | -0.039 | -0.113 | -0.19 | 0.06 | 0.054 | -0.088 | 0.157 | 0.068 | 0.043 | -0.038 | 0.193 | 0.05 | 0.019 | 0.416 | 0.196 | -0.03 | -0.074 |
| MYH11 isoform 2 (UniProt P35749) | -0.021 | -0.045 | 0.042 | 0.061 | -0.005 | 0.046 | 0.019 | 0.015 | -0.077 | -0.018 | 0.069 | -0.024 | -0.024 | -0.025 | 0.03 | -0.039 | -0.034 | 0.009 | 0.001 | -0.022 |
| NPEPPS (UniProt P55786) | -0.005 | -0.023 | 0.079 | -0.022 | 0.082 | -0.102 | 0.007 | 0.046 | -0.098 | -0.141 | -0.013 | 0.108 | -0.077 | 0.012 | -0.082 | -0.004 | 0.013 | 0.075 | -0.032 | 0.231 (active) |
| MOV10 (UniProt Q9HCE1) | 0.199 | 0.195 | -0.029 | -0.156 | 0.029 | 0.158 | -0.061 | -0.044 | 0.185 | 0.331 | 0.007 | 0.024 | 0.232 | 0.025 | 0.107 | 0.167 | 0.271 | 0 | 0.05 | 0.053 |
| NASP (UniProt P49321) | -0.118 | -0.277 (active) | 0.049 | 0.046 | 0.035 | -0.03 | 0.004 | 0.029 | -0.061 | -0.051 | 0 | -0.045 | -0.08 | 0.012 | 0.073 | -0.085 | -0.11 | -0.041 | 0.001 | -0.004 |
| MRPS5 (UniProt P82675) | 0.005 | -0.066 | 0.181 | 0.077 | -0.048 | -0.05 | -0.037 | -0.005 | 0.032 | 0.102 | -0.094 | -0.124 | -0.042 | -0.009 | -0.024 | 0.068 | 0.129 | 0.161 | 0.072 | -0.068 |
| OTULIN (UniProt Q96BN8) | 0.045 | -0.331 | 0.074 | 0.037 | -0.093 | -0.084 | 0.054 | 0.051 | 0.015 | -0.226 | -0.029 | -0.044 | 0.046 | 0.019 | -0.009 | -0.029 | 0.02 | -0.053 | -0.012 | -0.012 |
| MPP1 (UniProt Q00013) | -0.039 | -0.112 | 0.063 | 0.058 | -0.025 | -0.051 | 0.011 | 0.051 | 0.043 | -0.256 (active) | -0.023 | -0.085 | -0.022 | 0.051 | 0.073 | -0.082 | 0.104 | 0.059 | 0.067 | -0.047 |
